# Assay results taken from PubChem BioAssay (EPA / NIEHS).
# The source made the active and inactive calls. How the source made its calls: active means hit-call score of the fitted dose curve at least 0.9, where 1 is the maximum; inactive means score below 0.9.
# Legend:
# [1] = ATG_GRE_CIS: Attagene CIS-FACTORIAL HepG2 Assay for human Glucocorticoid Response Elements (GRE) (AID 2282947); conditions: HepG2 GRE cis-reporter, Attagene multiplex mRNA; actives raise or lower the signal
# Method in brief: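 Transiently transfected HepG2 cells carrying GRE cis-reporter units (endogenous TF activity) dosed 24 h; reporter mRNA quantified by RT-PCR, 6-FAM labelling, HpaI digestion and capillary electrophoresis. Bidirectional fit versus DMSO baseline.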
# [2] = ATG_ISRE_CIS: Attagene CIS-FACTORIAL HepG2 Assay for human Interferon Regulatory Factor 1 (IRF1) binding to an Interferon-Stimulated Response Element (ISRE) (AID 2282948); conditions: HepG2 ISRE cis-reporter (Attagene), mRNA transcription readout; actives raise or lower the signal
# Method in brief: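 Transiently transfected HepG2 cells carrying cis-element reporter units, dosed 24 hours. Reporter mRNA quantified by RT-PCR, fluorescent primer extension, HpaI digestion and capillary electrophoresis. Bidirectional fitting relative to DMSO.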
# [3] = ATG_M_32_CIS: Attagene CIS-FACTORIAL HepG2 Assay for M32 Transcription Factor (Internal Marker) (AID 2282949); conditions: HepG2 Attagene cis-factorial M32 reporter, mRNA; actives raise or lower the signal;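 further: background control marker of the multiplexed CIS panel rather than a real target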
# Method in brief: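 HepG2 cells transiently transfected with multiplexed cis-regulated reporter units, dosed 24 h. Reporter mRNA quantified by RT-PCR, 6-FAM labelling, HpaI digestion and capillary electrophoresis; bidirectional fit vs DMSO.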
# [4] = ATG_M_06_CIS: Attagene CIS-FACTORIAL HepG2 Assay for M06 Transcription Factor (Internal Marker) (AID 2282950); conditions: HepG2 Attagene CIS-FACTORIAL M06 internal marker reporter; actives raise or lower the signal
# Method in brief: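 Terse: HepG2, transient MRTU transfection (FuGene 6), 24 h dosing; total RNA, oligo(dT) RT, PCR, FAM label, HpaI cut, capillary electrophoresis; bidirectional fit vs DMSO baseline; background-control endpoint.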
# [5] = target: Hypoxia-inducible factor 1-alpha (Homo sapiens) (UniProt Q16665); test: ATG_HIF1a_CIS: Attagene CIS-FACTORIAL HepG2 Assay for human Hypoxia Inducible Factor 1 (HIF1A) (AID 2282951); conditions: HepG2 Attagene cis-factorial HIF1a reporter transcription; actives raise or lower the signal
# Method in brief: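 Activity is fitted in both directions relative to DMSO. Reporter transcripts are read by RT-PCR, fluorescent primer extension and capillary electrophoresis after 24 h chemical treatment. The cells are HepG2 carrying transiently transfected cis-element-driven reporter units responding to endogenous factors.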
# [6] = target: Hepatocyte nuclear factor 6 (Homo sapiens) (UniProt Q9UBC0); test: ATG_HNF6_CIS: Attagene CIS-FACTORIAL HepG2 Assay for human Hepatocyte Nuclear Factor 6 (HNF6) (AID 2282952); conditions: HepG2 Attagene cis-factorial HNF6 reporter transcription; actives raise or lower the signal
# Method in brief: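 Reporter mRNA induction or loss in HepG2 after 24 h exposure; transient cis-MRTU transfection; fragments quantified by capillary electrophoresis; bidirectional analysis, DMSO as negative control.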
# [7] = target: Heat shock factor protein 1 (Homo sapiens) (UniProt Q00613); test: ATG_HSE_CIS: Attagene CIS-FACTORIAL HepG2 Assay for human Heat Shock Transcription Factor 1 (HSE) (AID 2282953); conditions: HepG2 HSE cis-reporter, Attagene RNA transcription; actives raise or lower the signal
# Method in brief: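 Read-out: fluorescence of reporter-specific RT-PCR fragments separated by capillary electrophoresis. HepG2 carrying transfected cis-element reporter units; 24 h dosing; activity fitted in both directions relative to DMSO baseline.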
# [8] = ATG_MRE_CIS: Attagene CIS-FACTORIAL HepG2 Assay for human Metal Responsive Element (MRE) (AID 2282954); conditions: HepG2 MRE cis-reporter transcription, Attagene multiplex; actives raise or lower the signal
# Method in brief: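 HepG2 cells transiently transfected with cis-element-driven reporter units; mRNA measured 24 h after dosing. Reporter transcripts quantified by RT-PCR, FAM labelling, HpaI digestion and capillary electrophoresis; bidirectional fit versus DMSO.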
# [9] = ATG_PBREM_CIS: Attagene CIS-FACTORIAL HepG2 Assay for human Phenobarbital-responsive Enhancer Module (PBREM) (AID 2282955); conditions: HepG2 PBREM cis-reporter, Attagene multiplexed transcription; actives raise or lower the signal
# Method in brief: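 Endogenous transcription factor activity was read from reporter transcripts in transiently transfected human HepG2 liver cells after 24 h dosing. RT-PCR products were fluorescently labelled, HpaI-cut and sized by capillary electrophoresis; activity fitted bidirectionally against DMSO baseline.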
# [10] = target: Paired box protein Pax-6 (Homo sapiens) (UniProt P26367); test: ATG_Pax6_CIS: Attagene CIS-FACTORIAL HepG2 Assay for human Paired Box 6 (PAX6) (AID 2282956); conditions: HepG2 CIS-FACTORIAL PAX6 reporter transcription, RNA readout; actives raise or lower the signal
# Method in brief: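 HepG2 cells transiently transfected with cis-promoter-driven multiplexed reporter units sensing endogenous transcription factor activity; 24 h chemical exposure. Reporter mRNA quantified by RT-PCR, 6-FAM labelling, HpaI digestion and capillary electrophoresis; bidirectional fit versus DMSO baseline.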
# [11] = ATG_PXRE_CIS: Attagene CIS-FACTORIAL HepG2 Assay for human Pregnane X Receptor Element (PXRE) (AID 2282957); conditions: HepG2 Attagene CIS-FACTORIAL PXRE reporter, mRNA; actives raise or lower the signal
# Method in brief: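 Transiently transfected HepG2 cells were dosed and incubated for 24 h. RNA was then isolated, DNase-treated, reverse-transcribed and reporter sequences amplified. Labeled, HpaI-digested fragments were quantified by capillary electrophoresis against DMSO.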
# [12] = ATG_PPRE_CIS: Attagene CIS-FACTORIAL HepG2 Assay for human Peroxisome Proliferator-activated Response Element (PPRE) (AID 2282958); conditions: HepG2 PPRE cis-element reporter, Attagene transcription factor profiling; actives raise or lower the signal
# Method in brief: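 Endogenous PPRE-driven transcription is measured in HepG2 cells carrying transfected multi-reporter constructs. Reporter transcripts are quantified by RT-PCR, HpaI digestion and capillary electrophoresis 24 h after dosing. DMSO baseline, bidirectional fit.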
# [13] = ATG_RORE_CIS: Attagene CIS-FACTORIAL HepG2 Assay for human RAR-related Orphan Receptor Element (RORE) (AID 2282959); conditions: HepG2 Attagene cis-factorial RORE reporter, mRNA; actives raise or lower the signal
# Method in brief: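 RORE reporter transcripts reflecting endogenous factor activity were read after 24 h compound exposure of transfected HepG2 cells, using reverse transcription, PCR, fluorescent labelling and capillary electrophoresis sizing. Gain or loss fitted against DMSO.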
# [14] = ATG_Sox_CIS: Attagene CIS-FACTORIAL HepG2 Assay for human SRY-box transcription factor (SOX) (AID 2282960); conditions: HepG2 Attagene cis-factorial SOX reporter, mRNA; actives raise or lower the signal
# Method in brief: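 Reporter transcripts, measured by RT-PCR and capillary electrophoresis of labelled fragments, report endogenous SOX transcription factor activity. Transiently transfected human HepG2 cells receive chemical for 24 h; changes in either direction are fitted relative to DMSO.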
# [15] = ATG_SREBP_CIS: Attagene CIS-FACTORIAL HepG2 Assay for human Sterol Regulatory Element Binding (SREBP) (AID 2282962); conditions: HepG2 Attagene cis-factorial SREBP reporter, mRNA; actives raise or lower the signal
# Method in brief: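 HepG2 cells transiently transfected with multiplexed cis-promoter reporter units sensing endogenous transcription factors; reporter mRNA measured 24 h after dosing by RT-PCR, 6-FAM labeling, HpaI digestion and capillary electrophoresis. Bidirectional fit versus DMSO.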
# [16] = target: Signal transducer and activator of transcription 3 (Homo sapiens) (UniProt P40763); test: ATG_STAT3_CIS: Attagene CIS-FACTORIAL HepG2 Assay for human Signal Transducer and Activator of Transcription 3 (STAT3) (AID 2282963); conditions: HepG2, Attagene cis-factorial STAT3 reporter transcription; actives raise or lower the signal
# Method in brief: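 HepG2 cells transiently transfected with multiple cis-element-driven reporter units report endogenous transcription factor activity. After 24 h compound exposure, reporter mRNA is measured by RT-PCR, 6-FAM labelling, HpaI digestion and capillary electrophoresis. Fitted bidirectionally versus DMSO.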
# [17] = ATG_TA_CIS: Attagene CIS-FACTORIAL HepG2 Assay for human TA Basal Promoter (AID 2282964); conditions: HepG2 Attagene CIS-factorial TA basal promoter reporter; actives raise or lower the signal
# Method in brief: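 Transfected HepG2, 24 h compound exposure; RNA → RT-PCR → FAM primer extension → HpaI cut → CE fluorescence. Gain/loss-of-signal fitted against DMSO negative control. Background-control readout.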
# [18] = ATG_TCF_b_cat_CIS: Attagene CIS-FACTORIAL HepG2 Assay for human T-Cell-Factor with beta-catenin (TCF/b-cat) (AID 2282965); conditions: HepG2 TCF/beta-catenin cis-reporter transcription, actives raise or lower the signal
# Method in brief: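 HepG2, transient MRTU transfection, cis-element-driven reporters (endogenous TFs). 24 h compound exposure. Readout: reporter mRNA by RT-PCR + 6-FAM primer extension, HpaI digest, capillary electrophoresis. Gain/loss fit vs DMSO baseline.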
# [19] = target: Transcription factor Sp1 (Homo sapiens) (UniProt P08047); test: ATG_Sp1_CIS: Attagene CIS-FACTORIAL HepG2 Assay for human Specificity Protein 1 (Sp1) (AID 2282961); conditions: HepG2 Sp1 cis-reporter transcription, actives raise or lower the signal
# Method in brief: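 Read-out is reporter transcript level, measured by RT-PCR and fluorescent capillary electrophoresis after 24 h chemical treatment. System: transiently transfected HepG2 cells reporting endogenous transcription factor activity; gain or loss fitted against DMSO baseline.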
# Hepatocyte nuclear factor 6 (Homo sapiens), sequence (Q9UBC0 whole entry, looked up, the tested form may be a part): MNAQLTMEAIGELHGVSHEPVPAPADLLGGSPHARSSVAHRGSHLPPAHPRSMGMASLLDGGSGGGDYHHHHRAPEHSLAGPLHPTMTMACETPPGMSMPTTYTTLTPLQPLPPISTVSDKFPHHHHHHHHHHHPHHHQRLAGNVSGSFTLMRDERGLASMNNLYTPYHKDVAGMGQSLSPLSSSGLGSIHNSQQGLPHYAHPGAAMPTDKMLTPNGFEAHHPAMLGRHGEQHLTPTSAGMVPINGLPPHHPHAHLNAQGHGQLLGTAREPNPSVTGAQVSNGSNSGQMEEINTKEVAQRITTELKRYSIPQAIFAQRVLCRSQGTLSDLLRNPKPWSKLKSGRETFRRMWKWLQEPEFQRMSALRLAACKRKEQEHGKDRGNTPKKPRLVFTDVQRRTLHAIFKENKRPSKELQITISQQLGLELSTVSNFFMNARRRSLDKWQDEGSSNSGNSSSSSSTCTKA
# Transcription factor Sp1 (Homo sapiens), sequence (P08047 whole entry, looked up): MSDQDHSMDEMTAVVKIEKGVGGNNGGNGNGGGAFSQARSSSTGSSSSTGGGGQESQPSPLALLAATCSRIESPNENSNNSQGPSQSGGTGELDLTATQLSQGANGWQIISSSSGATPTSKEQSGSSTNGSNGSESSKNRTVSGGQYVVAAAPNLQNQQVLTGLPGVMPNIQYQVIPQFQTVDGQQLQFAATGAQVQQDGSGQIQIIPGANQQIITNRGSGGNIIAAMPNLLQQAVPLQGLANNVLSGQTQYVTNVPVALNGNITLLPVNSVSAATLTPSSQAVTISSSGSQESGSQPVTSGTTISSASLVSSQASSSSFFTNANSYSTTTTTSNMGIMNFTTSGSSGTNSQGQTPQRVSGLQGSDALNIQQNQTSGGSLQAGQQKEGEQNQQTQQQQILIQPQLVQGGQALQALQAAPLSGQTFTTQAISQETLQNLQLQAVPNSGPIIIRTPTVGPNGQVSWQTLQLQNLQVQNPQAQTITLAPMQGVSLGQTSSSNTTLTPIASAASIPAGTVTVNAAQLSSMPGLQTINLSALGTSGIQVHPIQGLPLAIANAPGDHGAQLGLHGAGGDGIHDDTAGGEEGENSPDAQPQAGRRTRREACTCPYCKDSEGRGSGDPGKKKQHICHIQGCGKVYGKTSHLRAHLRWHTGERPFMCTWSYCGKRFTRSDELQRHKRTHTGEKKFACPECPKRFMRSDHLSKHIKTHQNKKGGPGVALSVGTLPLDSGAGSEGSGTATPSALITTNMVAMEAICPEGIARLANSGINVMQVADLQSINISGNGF
# Signal transducer and activator of transcription 3 (Homo sapiens), sequence (P40763 whole entry, looked up): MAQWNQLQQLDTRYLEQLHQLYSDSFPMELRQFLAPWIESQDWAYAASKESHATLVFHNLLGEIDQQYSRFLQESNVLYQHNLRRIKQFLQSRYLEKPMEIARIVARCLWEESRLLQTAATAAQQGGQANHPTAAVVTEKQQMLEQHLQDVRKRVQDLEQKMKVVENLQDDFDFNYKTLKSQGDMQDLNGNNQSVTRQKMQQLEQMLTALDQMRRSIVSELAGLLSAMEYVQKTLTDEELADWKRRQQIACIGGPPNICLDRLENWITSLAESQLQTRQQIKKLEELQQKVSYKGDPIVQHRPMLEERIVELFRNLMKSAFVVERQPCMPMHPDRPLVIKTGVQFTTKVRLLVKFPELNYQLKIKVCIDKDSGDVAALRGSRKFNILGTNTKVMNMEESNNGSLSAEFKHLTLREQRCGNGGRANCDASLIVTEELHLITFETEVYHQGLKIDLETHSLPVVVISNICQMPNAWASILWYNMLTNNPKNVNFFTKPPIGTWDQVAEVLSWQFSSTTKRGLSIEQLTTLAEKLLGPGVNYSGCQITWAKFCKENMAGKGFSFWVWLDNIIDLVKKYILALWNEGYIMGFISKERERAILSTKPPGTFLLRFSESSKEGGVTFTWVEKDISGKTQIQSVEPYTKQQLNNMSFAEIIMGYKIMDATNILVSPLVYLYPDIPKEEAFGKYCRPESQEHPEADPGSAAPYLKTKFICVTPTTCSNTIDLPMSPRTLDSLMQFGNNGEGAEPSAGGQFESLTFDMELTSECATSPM
# Hypoxia-inducible factor 1-alpha (Homo sapiens), sequence (Q16665 whole entry, looked up): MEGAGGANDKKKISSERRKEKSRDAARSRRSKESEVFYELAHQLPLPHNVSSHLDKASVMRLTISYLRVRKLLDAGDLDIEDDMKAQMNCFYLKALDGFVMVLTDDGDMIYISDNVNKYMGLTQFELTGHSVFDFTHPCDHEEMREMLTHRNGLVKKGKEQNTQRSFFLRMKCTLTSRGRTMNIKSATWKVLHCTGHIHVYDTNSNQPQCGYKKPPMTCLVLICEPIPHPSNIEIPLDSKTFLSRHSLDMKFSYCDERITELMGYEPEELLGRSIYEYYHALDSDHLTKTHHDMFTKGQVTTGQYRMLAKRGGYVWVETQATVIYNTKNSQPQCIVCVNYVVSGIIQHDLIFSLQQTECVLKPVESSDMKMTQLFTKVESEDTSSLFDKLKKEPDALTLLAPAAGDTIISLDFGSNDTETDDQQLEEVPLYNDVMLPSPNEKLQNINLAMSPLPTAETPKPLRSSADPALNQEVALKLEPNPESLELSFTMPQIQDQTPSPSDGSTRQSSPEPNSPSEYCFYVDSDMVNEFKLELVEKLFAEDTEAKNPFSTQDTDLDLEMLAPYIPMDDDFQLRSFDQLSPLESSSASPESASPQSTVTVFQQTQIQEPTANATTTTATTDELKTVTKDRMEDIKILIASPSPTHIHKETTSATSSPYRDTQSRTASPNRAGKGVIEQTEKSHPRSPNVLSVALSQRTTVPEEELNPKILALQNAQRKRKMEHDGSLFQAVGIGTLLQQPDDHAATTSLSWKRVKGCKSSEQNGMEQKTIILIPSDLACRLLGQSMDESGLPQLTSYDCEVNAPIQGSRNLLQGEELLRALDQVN
# Paired box protein Pax-6 (Homo sapiens), sequence (P26367 whole entry, looked up): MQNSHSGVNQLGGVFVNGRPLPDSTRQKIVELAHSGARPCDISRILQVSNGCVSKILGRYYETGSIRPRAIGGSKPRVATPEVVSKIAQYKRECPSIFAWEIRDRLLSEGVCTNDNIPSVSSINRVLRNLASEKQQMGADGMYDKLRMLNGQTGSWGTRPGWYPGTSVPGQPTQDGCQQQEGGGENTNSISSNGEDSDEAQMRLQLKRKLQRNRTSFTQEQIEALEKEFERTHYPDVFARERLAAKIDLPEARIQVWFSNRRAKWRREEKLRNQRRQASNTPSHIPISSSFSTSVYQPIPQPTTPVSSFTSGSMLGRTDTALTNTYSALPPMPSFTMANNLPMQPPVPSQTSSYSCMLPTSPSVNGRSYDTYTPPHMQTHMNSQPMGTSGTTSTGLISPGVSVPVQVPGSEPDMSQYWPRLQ
# Heat shock factor protein 1 (Homo sapiens), sequence (Q00613 whole entry, looked up, the tested form may be a part): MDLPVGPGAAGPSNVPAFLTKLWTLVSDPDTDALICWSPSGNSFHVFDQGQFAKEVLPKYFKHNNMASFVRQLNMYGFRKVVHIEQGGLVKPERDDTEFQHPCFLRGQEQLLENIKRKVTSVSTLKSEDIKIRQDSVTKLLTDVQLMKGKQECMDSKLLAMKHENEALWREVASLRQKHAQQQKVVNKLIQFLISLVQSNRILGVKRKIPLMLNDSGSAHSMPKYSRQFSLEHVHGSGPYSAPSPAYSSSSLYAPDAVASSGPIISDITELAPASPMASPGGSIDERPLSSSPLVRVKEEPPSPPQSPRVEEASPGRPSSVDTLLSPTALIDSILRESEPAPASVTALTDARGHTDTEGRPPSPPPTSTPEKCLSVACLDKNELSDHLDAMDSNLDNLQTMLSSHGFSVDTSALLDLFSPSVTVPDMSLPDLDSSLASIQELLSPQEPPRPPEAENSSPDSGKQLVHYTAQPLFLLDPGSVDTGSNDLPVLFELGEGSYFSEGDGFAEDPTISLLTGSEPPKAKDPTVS
smiles,measurement,setting,value
C=C(C)C(=O)OCCOc1ccccc1,outcome,[1],inactive
same,outcome,[2],inactive
same,outcome,[3],inactive
same,outcome,[4],inactive
same,outcome,[5],inactive
same,outcome,[6],inactive
same,outcome,[7],inactive
same,outcome,[8],inactive
same,outcome,[9],inactive
same,outcome,[10],inactive
same,AC50,[11],68.5 µM (active)
same,outcome,[12],inactive
same,outcome,[13],inactive
same,outcome,[14],inactive
same,outcome,[15],inactive
same,outcome,[16],inactive
same,outcome,[17],inactive
same,outcome,[18],inactive
CCCOC(=O)CCCCC(=O)OCCC,outcome,[1],inactive
same,outcome,[2],inactive
same,outcome,[3],inactive
same,outcome,[4],inactive
same,outcome,[5],inactive
same,outcome,[6],inactive
same,outcome,[7],inactive
same,outcome,[10],inactive
same,AC50,[11],65.4 µM (active)
same,outcome,[12],inactive
same,outcome,[13],inactive
same,outcome,[14],inactive
same,outcome,[19],inactive
same,outcome,[15],inactive
same,outcome,[16],inactive
same,outcome,[17],inactive
same,outcome,[18],inactive
C=CC(=O)OCCOC(=O)C=C,outcome,[1],inactive
same,AC50,[2],25.6 µM (active)
same,outcome,[3],inactive
same,outcome,[4],inactive
same,outcome,[5],inactive
same,outcome,[6],inactive
same,outcome,[7],inactive
same,AC50,[8],27.5 µM (active)
same,outcome,[9],inactive
same,AC50,[10],14.9 µM (active)
same,AC50,[11],26.5 µM (active)
same,AC50,[13],27.3 µM (active)
same,outcome,[14],inactive
same,AC50,[19],25.3 µM (active)
same,outcome,[15],inactive
same,outcome,[16],inactive
same,outcome,[17],inactive
same,AC50,[18],26.7 µM (active)
c1cc(C(c2ccc(OCC3CO3)cc2)C(c2ccc(OCC3CO3)cc2)c2ccc(OCC3CO3)cc2)ccc1OCC1CO1 (centres undefined),outcome,[1],inactive
same,AC50,[2],63.3 µM (active)
same,outcome,[3],inactive
same,outcome,[4],inactive
same,outcome,[5],inactive
same,outcome,[6],inactive
same,AC50,[7],56.5 µM (active)
same,outcome,[9],inactive
same,AC50,[10],34.4 µM (active)
same,AC50,[11],7.01 µM (active)
same,outcome,[12],inactive
same,outcome,[14],inactive
same,AC50,[19],31.8 µM (active)
same,outcome,[15],inactive
same,outcome,[16],inactive
same,AC50,[17],72.2 µM (active)
same,AC50,[18],36.8 µM (active)
CNC(=S)N(C)C,outcome,[1],inactive
same,outcome,[2],inactive
same,outcome,[3],inactive
same,outcome,[4],inactive
same,outcome,[5],inactive
same,outcome,[6],inactive
same,outcome,[7],inactive
same,outcome,[8],inactive
same,outcome,[9],inactive
same,outcome,[10],inactive
same,outcome,[11],inactive
same,outcome,[13],inactive
same,outcome,[14],inactive
same,outcome,[19],inactive
same,outcome,[15],inactive
same,outcome,[16],inactive
same,outcome,[17],inactive
same,outcome,[18],inactive
CCc1ccc2c(c1)C(=O)c1ccccc1C2=O,outcome,[1],inactive
same,outcome,[2],inactive
same,outcome,[3],inactive
same,outcome,[4],inactive
same,outcome,[5],inactive
same,outcome,[6],inactive
same,outcome,[7],inactive
same,outcome,[8],inactive
same,outcome,[9],inactive
same,outcome,[10],inactive
same,AC50,[11],3.01 µM (active)
same,outcome,[13],inactive
same,outcome,[14],inactive
same,outcome,[19],inactive
same,outcome,[15],inactive
same,outcome,[16],inactive
same,outcome,[17],inactive
same,outcome,[18],inactive
O=C(OCC1CCC2OC2C1)C1CCC2OC2C1 (centres undefined),outcome,[1],inactive
same,outcome,[2],inactive
same,outcome,[3],inactive
same,outcome,[4],inactive
same,outcome,[5],inactive
same,outcome,[6],inactive
same,outcome,[7],inactive
same,outcome,[8],inactive
same,outcome,[9],inactive
same,outcome,[10],inactive
same,outcome,[12],inactive
same,outcome,[13],inactive
same,outcome,[14],inactive
same,outcome,[19],inactive
same,outcome,[15],inactive
same,outcome,[16],inactive
same,outcome,[17],inactive
same,outcome,[18],inactive
